HEK293 tox = cytotoxicity in counter-screen for GLP-1R inverse agonists | AID 624418 | 410,000 tested, 0.13% active | Potency, µM (series often up to 38.3 µM), hits mostly inhibitors | HEK293 cAMP-luciferase reporter cells, luminescence, 24 h;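 note: loss of luciferase light is scored as toxicity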
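Quantitative HTS format, 1536 wells, 200 cells/uL seeded. Compounds: 23 nL, 24 h, 37 °C. Detection: luciferase reagent, luminescence at 12 min RT; decreased signal taken as cytotoxic.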
GLP-1R agonist = activates the human GLP-1 receptor. P43220. HEK293 GLP-1R CRE-luciferase, luminescence, 4-6 h; cells express a hypersensitive GLP-1R form. Potency, µM (top dose mostly 45.6 µM), hits mostly activators. 380,000 tested, 0.007% active
Target sequence (P43220 whole entry, looked up): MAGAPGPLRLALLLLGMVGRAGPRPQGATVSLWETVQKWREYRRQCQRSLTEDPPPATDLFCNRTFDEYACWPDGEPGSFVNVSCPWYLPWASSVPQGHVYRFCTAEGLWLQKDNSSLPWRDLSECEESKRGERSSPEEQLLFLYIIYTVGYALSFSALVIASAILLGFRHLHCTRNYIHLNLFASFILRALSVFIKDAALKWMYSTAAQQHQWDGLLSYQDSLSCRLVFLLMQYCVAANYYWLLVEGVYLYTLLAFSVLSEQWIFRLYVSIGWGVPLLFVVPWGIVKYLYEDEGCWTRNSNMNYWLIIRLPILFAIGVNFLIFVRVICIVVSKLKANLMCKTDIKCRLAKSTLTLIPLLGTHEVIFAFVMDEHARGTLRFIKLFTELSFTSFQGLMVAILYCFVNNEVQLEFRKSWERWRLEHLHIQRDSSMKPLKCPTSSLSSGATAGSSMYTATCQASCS
GLP-1R inv ag = acts as inverse agonist at human GLP-1 receptor; P43220; HEK293 GLP-1R CRE-luciferase, luminescence, 24 h; GLP-1R form is constitutively active; Potency, µM (doses to about 38.3 µM), hits mostly inhibitors; 410,000 tested, 1.6% active; note: nearly all actives have a fitted effect of over 55% in size
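Readout was luciferase luminescence, measured 12 min after detection reagent at room temperature. Beforehand, GLP-1R reporter HEK293 cells had sat 12 h, then received compounds for 24 hr at 37 deg C.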
A number is an active result; – = inactive; ? = inconclusive; · = no result given. A selection: hits, their analogues and other compounds. The true share with any hit is near 1.7%. Calls come from the whole dose curve; as a rule, active = well fitted curve in the direction sought with a large enough effect; inconclusive = small, poorly fitted or top-dose-only effect, or another doubt; inactive = no such curve, though single readings can be large; an effect the other way counts as inactive or inconclusive.

SMILES	HEK293 tox	GLP-1R agonist	GLP-1R inv ag
CCNC(=O)C1CCCN(c2nc(C)cc(C)n2)C1 (stereo not drawn)	–	–	–
COc1ccc(CNC(=O)c2cccc(NC(=O)c3ccccc3)c2)cc1	–	–	?
COc1ccccc1C(=O)NNC(=O)c1nn(Cc2ccccc2)c(=O)c2ccccc12	10µM	–	?
COc1ccc(C2=Nc3ccccc3N(C(=O)c3cccnc3)C2C(=O)NC(C)(C)C)cc1 (stereo not drawn)	–	·	–
O=C(CN1CCN(S(=O)(=O)c2ccc(Cl)c(Cl)c2)CC1)N1CCCC1	–	–	–
CCC(=O)Nc1ccc(-c2ccc(N3CCC(C)CC3)nn2)cc1	–	–	7.9µM
CCCC(=O)N1CCCC1(C)C(=O)Nc1ccc(-n2cccc2)cc1 (stereo not drawn)	–	–	–
O=C(NC1=NN(c2ccccc2)CC1)Nc1ccccc1F	–	–	–
Cc1ccc(NC(=O)CNc2ccccc2N2CCCC2=O)cc1S(=O)(=O)N1CCOCC1	–	–	–
Cc1ccc(NC(=O)CN(C)C(=O)COC(=O)[C@@H](NC(=O)c2ccccc2F)C(C)C)cc1	–	–	–
O=C(c1ccc(-n2cncn2)c([N+](=O)[O-])c1)N1CCN(S(=O)(=O)c2ccc(Cl)cc2)CC1	–	–	–
COc1ccc(NC2c3ccccc3C(=O)N2Cc2ccccc2Cl)cc1OC (stereo not drawn)	–	–	–
C/C=C/c1ccc(OCC(O)CNCCc2ccc(OC)cc2)c(OC)c1 (stereo not drawn)	?	–	?
CCc1ccccc1Nc1nc(-c2cccnc2)cs1	–	–	11.2µM
[2H]c1c([2H])c([2H])c2c([nH]c(=S)n2C2CCN(CCCC(=O)c3ccc(F)cc3)CC2)c1[2H]	·	–	·
O=C(c1cccs1)c1c[nH]cc1-c1ccccc1	–	–	–
Cc1ccc(N(C)C2=NC(=O)CS2)cc1Cl	–	–	–
CN1C(=O)/C(=C/c2ccc(OCc3ccc(F)cc3)cc2)N(C)C1=S	–	–	–
CCOC(=O)c1c(S(=O)(=O)NCC2CCN(CCc3cccs3)CC2)c(C)n(C)c1C	?	–	–
CN(CC(=O)NCc1ccccc1)CC(=O)Nc1ccc(Cl)c(C(F)(F)F)c1	–	–	?
CCOc1ccc(CCNC(=O)Cn2nnc(-c3ccccc3)n2)cc1OCC	–	–	–
CN(C)S(=O)(=O)c1cccc(NC(=O)c2ccc(COc3ccccc3)cc2)c1	–	–	10µM
O=C(NCCN1CCN(c2ccccc2)CC1)Nc1cccc(Cl)c1	–	–	2.5µM
C=CCC[C@H](Cc1ccc(F)cc1)C(=O)OC[C@@H](Cc1c[nH]c2ccccc12)NC(=O)[C@H](CC=C)CC(=O)N(CCO)Cc1ccccc1	?	–	2.8µM
COc1ccc(C)cc1NC(=O)Nc1cccc(-c2noc(C)n2)c1	–	–	?
SMILES	HEK293 tox	GLP-1R agonist	GLP-1R inv ag
O=C(C1CCC(Cn2c(=O)c3sccc3n(Cc3ccccc3)c2=O)CC1)N1CCOCC1 (stereo not drawn)	–	·	–
COc1ccc2cc(C(=O)N(C)Cc3ccccc3)[nH]c2c1	–	–	–
CCCCn1c(C23CC4CC(CC(C4)C2)C3)n[nH]c1=S	–	–	7.08µM
CCOc1ncccc1C(=O)Nc1ccc(S(=O)(=O)N2CC(C)CC(C)C2)cc1 (stereo not drawn)	–	–	–
CC1(C)NC(=O)N(CC(O)CN(c2cccc([N+](=O)[O-])c2)S(=O)(=O)c2ccccc2)C1=O (stereo not drawn)	–	–	–
CCCn1nc([N+](=O)[O-])c(C(C#N)c2nc3ccccc3o2)c(Cl)c1=O (stereo not drawn)	?	–	?
COC(=O)c1cc(=O)n(CCc2ccccc2F)c(=Nc2ccc(F)c(Cl)c2)s1	–	–	?
CC1CC(C)CN(S(=O)(=O)c2ccc(C(=O)OCC(=O)Nc3ccccc3)cc2)C1 (stereo not drawn)	–	–	–
CN(Cc1ccccc1)C(=O)C1CCN(Cc2ccc(F)cc2)CC1	–	–	–
Cc1ccccc1CNC(=O)CCSCc1cnn(-c2ccccc2)c1-n1cccc1	–	·	10µM
C=CCN(c1ccccc1OC)S(=O)(=O)c1cccc(C(=O)NCc2cccs2)c1	–	–	?
CCCCN(CCCNC(=O)CN1N=C(c2ccccc2)CCC1=O)c1ccccc1	–	·	10µM
CC(C)c1nc2ccc(C(=O)NCCCN3CCN(c4cccc(Cl)c4)CC3)cc2o1	–	·	10µM
CCOc1ccc(C2=C(C=C(C#N)C#N)C(c3ccccc3)c3ccccc3O2)cc1 (stereo not drawn)	–	–	6.3µM
Cc1ccc(S(=O)(=O)c2nc(S(C)(=O)=O)sc2N2CCCCC2C)cc1 (stereo not drawn)	–	–	3.55µM
Cc1ccc(NC2=Nc3ccccc3N3C2=Nc2c(c(C)nn2-c2ccccc2)C3c2ccc(O)c(O)c2)cc1 (stereo not drawn)	–	–	11µM
CN1C(=O)/C(=C/c2ccccc2F)Sc2ccc(C(=O)NCC3CCCO3)cc21 (stereo not drawn)	–	–	?
Cn1cc(S(C)=O)c(=O)c2ccc(F)cc21 (stereo not drawn)	·	–	·
Cc1cc(C)c2c(=O)cc(CSc3n[nH]c(C)n3)[nH]c2c1	–	·	–
CCN(CC)CCNC(=O)c1cc(-c2ccc(Br)s2)nc2ccccc12	?	–	?
CCc1ccc(CN2C(=O)c3ccccc3C2C(=O)NCCc2ccc(OC)c(OC)c2)cc1 (stereo not drawn)	–	·	–
Cc1ccc(NC(=O)C(NC2CCCc3ccccc32)c2ccccc2)c([N+](=O)[O-])c1 (stereo not drawn)	–	–	4µM
CCOc1ccccc1NC(=O)N(Cc1ccc(F)cc1)C1CCN(CC)CC1	–	·	–
CN1CCN(S(=O)(=O)c2cccc(C(=O)N(C)Cc3cccs3)c2)CC1	–	–	–
Cc1oc2ncn(C)c(=O)c2c1C(=O)NCCCN(Cc1ccccc1)C(C)C	–	·	–
SMILES	HEK293 tox	GLP-1R agonist	GLP-1R inv ag
CCOC(=O)C1(C)CCCCCN1C(=O)/C=C/c1ccccc1 (stereo not drawn)	–	–	–
CCCCCCCNC(=O)CN1N=C(c2ccc(C)cc2)CCC1=O	–	–	?
NS(=O)(=O)c1ccc(CNC(=O)CSc2nc3ccc(Cl)cc3[nH]2)cc1	–	–	–
CCN(CC)CCNC(=O)c1ccc(NC(=O)COc2ccc3c(c2)CCC3)cc1	–	–	4.5µM
Cc1cc(C)c(OCCCNCc2ccccc2)c(Br)c1	?	–	?
CCN(CC)CCCNc1ccc2ncn3c4ccc(O)cc4c(=O)c1c23	–	–	–
Cc1cccc(S(=O)(=O)Nc2cc(Cl)ccc2N2CCOCC2)c1	–	–	10µM
N#CC1(NC(=O)CN2c3cccc4cccc(c34)S2(=O)=O)CCCCC1	–	–	–
COc1ccc(C(=O)Nc2ccc(C3(C#N)CCCC3)cc2)cc1	–	–	–
CCCCC[C@@H](C)N1C[C@H](COCc2ccccc2)Oc2cc(N3CCC[C@@H]3CO)ccc2S1(=O)=O	–	–	11µM
O=C(NCc1ccc(Cl)cc1)C1=Cc2cc(Cl)ccc2OC1	–	–	–
Cc1ccc(-c2ccc(/C=N/NC(=O)Cc3nnc(N)s3)o2)cc1Cl	–	–	?
CCOc1ccc(-n2c(C)nc3c(cnn3-c3ccc(Cl)cc3)c2=O)cc1	–	–	?
Cc1ccc(CNC(=O)c2c(Nc3c(C)cccc3C)sc(C(=O)c3ccccc3)c2N)cc1	–	·	7.08µM
CCOc1ccccc1NC(=O)c1c(NCc2cccs2)sc2c1CCCCC2	–	·	13µM
COc1ccc(NC(=O)Nc2nc(C(N)CC(C)C)cs2)cc1 (stereo not drawn)	–	–	?

Source: PubChem (National Center for Advancing Translational Sciences (NCATS))
